The supplement of paper PMC6555819

Key:
Test in all cases: PBM binding z-score (relative to random genomic background probes); higher = stronger binding; sequences stand for … in GC…GCGATTGACAGCGTAGAATGAAGG
[1] = tested on: FXR:RXRa (NR concentration 270 nM, RXRa partner concentration 90 nM)
Summary of the method: (§1)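 Binding z-scores take random background probes as their reference. They come from custom Agilent 4×180K protein-binding microarrays incubated 1 h with ligand-free nuclear receptor dimers, with antibodies against each partner (one per run) detecting binding. Scanned fluorescence was regression-normalized.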

[2] = tested on: LXRa:RXRa (NR concentration 270 nM, RXRa partner concentration 90 nM)
Summary of the method: as §1

[3] = tested on: LXRa homodimer (NR concentration 270 nM)
Summary of the method: as §1

[4] = tested on: LXRb:RXRa (NR concentration 270 nM, RXRa partner concentration 90 nM)
Summary of the method: as §1

[5] = tested on: LXRb homodimer (NR concentration 270 nM)
Summary of the method: as §1

[6] = tested on: PPARa:RXRa (NR concentration 270 nM, RXRa partner concentration 90 nM)
Summary of the method: as §1

[7] = tested on: PPARg:RXRa (NR concentration 180 nM, RXRa partner concentration 90 nM)
Summary of the method: as §1

[8] = tested on: PPARg:RXRa 270nM:90nM, anti-RXR (NR concentration 270 nM, RXRa partner concentration 90 nM)
Summary of the method: as §1

[9] = tested on: PPARg:RXRa 30nM:10nM, anti-RXR (NR concentration 30 nM, RXRa partner concentration 10 nM)
Summary of the method: as §1

[10] = tested on: PPARg:RXRa 90nM:30nM, anti-RXR (NR concentration 90 nM, RXRa partner concentration 30 nM)
Summary of the method: as §1

[11] = tested on: PPARg:RXRa DBDmut IVT, anti-RXR (DBD mutation: RXRa K156A/R161A, NR concentration 270 nM, RXRa partner concentration 90 nM)
Summary of the method: as §1

[12] = tested on: PPARg:RXRa IVT, anti-PPARg (NR concentration 270 nM, RXRa partner concentration 90 nM)
Summary of the method: as §1

[13] = tested on: PPARg DBDmut:RXRa IVT, anti-PPARg (DBD mutation: PPARg1 K132A/R137A, NR concentration 270 nM, RXRa partner concentration 90 nM)
Summary of the method: as §1

[14] = tested on: PPARg DBDmut IVT, anti-PPARg (DBD mutation: PPARg1 K132A/R137A, NR concentration 270 nM)
Summary of the method: as §1

[15] = tested on: PPARg homodimer (NR concentration 180 nM)
Summary of the method: as §1

[16] = tested on: PXR:RXRa (NR concentration 270 nM, RXRa partner concentration 90 nM)
Summary of the method: as §1

[17] = tested on: PXR homodimer (NR concentration 270 nM)
Summary of the method: as §1

[18] = tested on: RARa:RXR (NR concentration 270 nM, RXRa partner concentration 90 nM)
Summary of the method: as §1

[19] = tested on: RARa homodimer (NR concentration 270 nM)
Summary of the method: as §1

[20] = tested on: RARb:RXRa (NR concentration 270 nM, RXRa partner concentration 90 nM)
Summary of the method: as §1

Sequence | PBM binding z-score [1] | PBM binding z-score [2] | PBM binding z-score [3] | PBM binding z-score [4] | PBM binding z-score [5] | PBM binding z-score [6] | PBM binding z-score [7] | PBM binding z-score [8] | PBM binding z-score [9] | PBM binding z-score [10] | PBM binding z-score [11] | PBM binding z-score [12] | PBM binding z-score [13] | PBM binding z-score [14] | PBM binding z-score [15] | PBM binding z-score [16] | PBM binding z-score [17] | PBM binding z-score [18] | PBM binding z-score [19] | PBM binding z-score [20]
ACTCGGAGGACACAGGTCAGAGCTACGCCAGTGA | 1.4 | 1.18 | 0.294 | 0.96 | -0.518 | 2.18 | 2.85 | 3.06 | 1.09 | 2.71 | 0.556 | 1.45 | -0.673 | 0.431 | 1.35 | 1.09 | -0.155 | 1.8 | 0.347 | 2.89
ATCGGAAGGTCGACGAGGTGAGTATACACCGTTT | 1.65 | 0.953 | -0.358 | 0.827 | -0.58 | 2.18 | 1.06 | 0.751 | -0.112 | 0.452 | -0.35 | 0.996 | 0.22 | -0.4 | 0.248 | 1.38 | -0.0622 | 1.66 | -0.26 | 2.51
GGAACGAAGGCAAGTTGATAGCAGAGTTTGATGG | -0.951 | -0.918 | -0.858 | -1.13 | -1.2 | -0.649 | 0.469 | -0.479 | -0.377 | -0.674 | -0.11 | -0.659 | 0.0164 | -0.632 | -0.995 | -0.665 | -0.247 | -0.931 | -0.746 | -0.503
CTCGAAAGGTAGTGCTCAGGTGAGTATACCAAAC | -0.118 | -0.487 | -0.334 | -0.319 | -0.503 | -0.373 | -0.362 | -0.344 | -0.375 | -0.618 | -0.0569 | -0.0512 | -0.21 | -0.517 | -0.0331 | -0.295 | -0.0771 | 0.238 | 0.44 | -0.123
AGAACGCGGGCAATGAGTTGATAGCACGGGTGGC | -0.43 | -0.534 | -0.756 | -1.26 | -1.21 | -0.548 | 0.71 | -0.504 | -0.182 | -0.404 | 0.179 | -0.0527 | 0.2 | -0.67 | -0.548 | -0.0595 | 0.229 | -0.166 | -0.629 | 0.349
CCGACTGGGGAATAAGGTTACCATAAGCCAGCCC | 0.215 | 1.7 | -0.22 | 0.69 | -0.763 | 1.35 | 1.09 | 1.47 | 0.215 | 1.03 | 1.7 | 1.42 | -0.845 | -0.915 | 0.47 | 0.362 | 0.0229 | 1.11 | -0.12 | 0.793
AGAATGAGGATAAGATCAGGGAAACAGAATACAT | 0.459 | -0.133 | -0.218 | -0.0492 | -0.342 | -0.0848 | 1.2 | -0.174 | 0.433 | 0.00747 | -0.0375 | -0.0536 | -0.123 | 0.538 | 0.327 | -0.171 | 0.272 | 0.067 | 0.354 | 0.0475
TTACCAAGGTGAGCTGAGGTCGATGATCCAACTC | 2.13 | 0.545 | -0.604 | 0.0564 | -1.26 | 1.2 | 0.288 | 0.701 | -0.265 | 0.0498 | 0.764 | 2.27 | -0.223 | -0.4 | -0.24 | 3.58 | -0.352 | 1.23 | -0.656 | 1.72
TAGCCTAGGTCAGATCCGGCCAGTATACGCTATA | 1.78 | 1.41 | -0.272 | 1.05 | -0.172 | 1.69 | 0.79 | 0.773 | -0.199 | 0.368 | 0.634 | 1.52 | 0.095 | -0.353 | 0.289 | 1.09 | -0.796 | 1.12 | -0.924 | 3.17
GATACAGGGTCAGGGCCAGAGTACGCGTATTGAT | 4.33 | 2.61 | -0.233 | 2.53 | -0.183 | 4.46 | 3.86 | 3.63 | 0.972 | 2.36 | 1.35 | 2.69 | -0.0398 | -0.619 | 1.64 | 2.28 | 0.125 | 3.24 | 0.471 | 3.82
CCAGACAGGTGAGAAGGTTACTCAGCCTCGATTA | 0.207 | 0.568 | -0.0205 | 0.724 | -0.277 | 1.54 | 0.536 | 0.872 | 0.0606 | 0.56 | 0.947 | 1.04 | -0.652 | -0.801 | 1.03 | 0.441 | 0.133 | 1.23 | 0.46 | 1.36
GCAGACAGGTGAAACGCAGGTAACTTAGGGTGGC | 0.0644 | -0.18 | -0.522 | -0.226 | -1.05 | 0.666 | 0.771 | 0.226 | -0.508 | -0.022 | 1.09 | 0.626 | -0.0838 | -0.922 | -0.576 | -0.333 | -0.519 | 0.279 | -0.246 | 0.798
TGTCAAAGTTCAAAGGTAACGTATGTATCCACAC | 7.33 | 6.48 | 4.88 | 4.63 | 1.63 | 5.67 | 8.6 | 7.61 | 5.63 | 7.23 | 0.0702 | 4.53 | 1.85 | 1.93 | 2.61 | 5.65 | 3.95 | 6.64 | 1.84 | 5.04
CCTCGGAGGACAGAAGGTCAGAGTTGTCCGCTTT | 1.19 | 1.59 | 0.486 | 1.21 | -0.813 | 1.88 | 0.0255 | 0.907 | -0.816 | 0.173 | 0.283 | 0.171 | -1.27 | -1.42 | 0.997 | 1.77 | -0.24 | 2 | 0.0194 | 3.16
ATATGTAGGTTAAGGGTCCTTCAGGTTGGTTCGC | 0.735 | 1.21 | 0.278 | 1.18 | 0.267 | 4.59 | 8.87 | 8.11 | 8.31 | 9.26 | 7.65 | 7.29 | 1.78 | 0.916 | 2.1 | 1.1 | 0.435 | 1.23 | 0.703 | 1.24
